The entries come from a sample that favours hits as a whole.
Methyltransferases = Primary Screen for Target Class Profiling of Small Molecule Inhibitors of Methyltransferases | purified enzyme, MTase-Glo SAH luminescence; hits give low values | calls only at 40 µM | actives 3.9% (n = 25,000); call rule not given here
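Each enzyme was reacted with SAM and its substrate, with compounds tested once at 40 uM; SAH formed was read by MTase-Glo luminescence.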
Starred values were filed as active, the others as inactive; i = inactive; + = active, no number. On the % scale 0 is the no-effect control and ±100 the full control effect.

SMILES	Methyltransferases
CC1OC2OC3C(OCC(O)C3O)OC(=O)C34CCC(C)(C)CC3C3=CCC5C6(C)CC(O)C(OC7OC(CO)C(O)C(O)C7OC7OCC(OC(=O)CC(C)(O)CC(=O)OC1C(OC1OCC(O)C(O)C1O)C2O)C(O)C7O)C(C)(CO)C6CCC5(C)C3(C)CC4O (centres undefined)	i
CC(CN1C(=O)c2cc3sccc3n2CC1(C)C(=O)NC1CCCCCCC1)c1ccccc1 (centres undefined)	i
Cc1noc(C)c1-c1cnc(Nc2ccc(F)c(Cl)c2)c2c1CCO2	i
Cc1cccc(N2CCN(C(=O)CCc3nnc4n(Cc5ccccc5)c(=O)c5ccccc5n34)CC2C)c1 (centres undefined)	i
O=C(CCCn1ccc2cc(S(=O)(=O)N3CCCC3)ccc21)NCc1ccco1	i
CN1C(=O)c2cc(C(=O)NCc3ccco3)nn2CC1(C)C(=O)NCc1ccc(F)cc1 (centres undefined)	i
COc1ccc(C2CC(=O)c3cc(-c4nc(-c5cccc([N+](=O)[O-])c5)cs4)c(=O)n(-c4ccccc4N)c3C2)cc1 (centres undefined)	+
CC12CCC3c4ccc(O)cc4CCC3C1CCC2OC1OC(C(=O)O)C(O)C(O)C1O (centres undefined)	i
CCc1cccc(NS(=O)(=O)c2cc3c(cc2C)n(C)c(=O)n3C)c1	i
CC1CCN(CCCNC(=O)CCc2nnc3n(Cc4ccccc4Cl)c(=O)c4ccccc4n23)CC1	+
CC(C)n1c(=O)c2ccc(C(=O)NC3CCCC3)cc2n2c(=O)n(CC(=O)NC(C)(C)C)nc12	i
O=c1c2ccccc2n2c(=O)n(Cc3c(F)cccc3Cl)nc2n1CCc1ccccc1	i
CCC(C)NC(=O)c1ccc2c(=O)n(C)c3nn(CC(=O)c4ccc(OC)cc4)c(=O)n3c2c1 (centres undefined)	i
CC(C)[C@H](C(=O)Nc1ccc(C(=O)NO)cc1)c1ccccc1	+
Cc1cc(N2CCOCC2)ccc1Nc1nc(NC2CCCCC2)c2[nH]cnc2n1	+
CC(C)NC(=O)c1ccc2c(=O)n(Cc3ccccc3)c3nn(Cc4cccc(F)c4)c(=O)n3c2c1	i
O=C(NC1CCCC1)c1ccc(OC2CCN(CCCC(F)(F)F)CC2)c(Cl)c1	i
O=S(=O)(c1ccc(Cl)cc1)c1ccc(N2CCN(c3ccccn3)CC2)nn1	i
CC1(C)[C@@H](O)CC[C@]2(C)[C@H]3CC=C4[C@@H]5C[C@](C)(C(=O)O)CC[C@]5(C)CC[C@@]4(C)[C@]3(C)CC[C@@H]12	+
COc1cccc(-c2ccc(NC(=O)C3=C(C(=O)O)CCC3)c(F)c2)c1	i
Nc1c(NC/C=C\COc2cc(CN3CCCCC3)ccn2)c(=O)c1=O	+
CCOc1ccc(CNC(=O)c2cc3n(n2)CC(C)(C(=O)NC2CCCCCC2)N(C)C3=O)cc1 (centres undefined)	i
CCN1CCN(Cc2ccc(NC(=O)Nc3ccc(Oc4cc(NC)ncn4)cc3)cc2C(F)(F)F)CC1	+
CCC(C)N1CCN(C(=O)Cn2c(=O)oc3cc(S(=O)(=O)NCc4ccccc4)ccc32)CC1 (centres undefined)	i
Cc1cc(CN(C)C(=O)c2cc(COc3ccc4c(c3)OCO4)[nH]n2)on1	i
SMILES	Methyltransferases
Cc1ccc(NC(=O)CSc2nnc3n(CC(C)C)c(=O)c4ccccc4n23)c(Cl)c1	i
COCCOc1ccnc(-c2noc([C@@H]3CCCN3Cc3ccncc3)n2)c1	i
CCCn1c(=O)c2ccc(C(=O)NC3CCCCC3)cc2n2c(=O)n(CC(=O)c3ccc(OC)cc3)nc12	i
O=c1[nH]ccc2cc(OC3CCNCC3)ccc12	i
CCCn1c(=O)c2ccccc2n2c(SCC(=O)NC(C)C)nnc12	i
Cc1cccc(CN2CCCn3nc(C(=O)NC(C)Cc4ccco4)cc3C2=O)c1 (centres undefined)	i
Cc1ccc2c(c1)C=Cc1cc(C)ccc1C2c1cn(Cc2ccc(C(=O)Nc3nn[nH]n3)o2)c(=O)[nH]c1=S	+
O=C1Nc2ccccc2/C1=C/c1cc(O)ccc1O	+
Cc1ccc(Cl)cc1N1C(=O)c2cc(C(C)C)nn2CC1(C)C(=O)NC1CCCCC1 (centres undefined)	i
Brc1c(Br)c(Br)c2n[nH]nc2c1Br	+
C=C1C(=O)O[C@@H]2[C@H]3C(C)=CC(=O)C3=C(C)CC[C@@H]12	i
Cc1ccccc1CC(=O)Nc1cccc(-c2nnc3n2CCCC3)c1	i
Cc1ccc(-n2ncc3c2CC(C)(C)CC3NS(=O)(=O)c2cn(C)cn2)cc1 (centres undefined)	i
CC1(C)CC[C@]2(C(=O)O[C@@H]3O[C@H](CO)[C@@H](O)[C@H](O)[C@H]3O)CC[C@]3(C)C(=CCC4[C@@]5(C)C[C@@H](O)[C@H](O)C(CO)(CO)C5CC[C@]43C)C2[C@@H]1O (some centres undefined)	+
CC1(C(=O)NC2CCCCC2)Cn2c(ccc2-c2ccco2)C(=O)N1CCc1ccco1 (centres undefined)	i
COC(=O)c1cc2n(n1)CC(C)(C(=O)NC1CCCCC1)N(CCc1cccs1)C2=O (centres undefined)	i
CC(C)NCC(O)c1ccc(O)c(O)c1 (centres undefined)	i
Cc1cc2c(cc1C1(c3ccc(C(=O)O)cn3)CC1)C(C)(C)CCC2(C)C	i
COc1ccccc1CCNC(=O)c1cc2n(n1)CC(C)(C(=O)NC1CCCCCC1)N(C)C2=O (centres undefined)	i
COCCN1C[C@@H]2[C@H](c3ccccc31)[C@@H](CO)[C@@H](c1ccccc1)N2C(=O)COC(C)=O	i
O=C(CCn1ccc2cc(S(=O)(=O)N3CCCCC3)ccc21)N1CCCC1	i
Clc1cccc(-c2nnn3c2nc(NCc2ccc4c(c2)OCO4)c2ccccc23)c1	i
Cc1ccc(CN2CCC(CNc3cc(C4CC(O)C4)ncn3)CC2)o1 (centres undefined)	i
C=CC(=O)N1CCN(C(=O)c2cc(-c3cc(Cl)ccc3Cl)c(Cl)cc2OC)CC1	+
O=C(c1cccnc1)N1CCn2cc(C(=O)N3CCOCC3)nc2C1	i
SMILES	Methyltransferases
CCC1c2ccc(C)n2CCN1C(=O)Nc1ccccc1F (centres undefined)	i
O=S(=O)(NCc1ccc(F)cc1)c1ccccc1-c1nc(-c2ccc(F)cc2)no1	i
CCCn1c(=O)c2cc(F)ccc2n2c(SCC(=O)Nc3ccc(F)cc3)nnc12	i
CCc1ccc(NC(=O)Cn2nc3n(Cc4ccc(C)cc4)c(=O)c4ccccc4n3c2=O)cc1	i
CC(C)C[C@H](CC(=O)NO)C(=O)N[C@H](C(=O)N[C@@H](C)C(=O)NCCN)C(C)(C)C	i
CCCn1c(=O)c2ccccc2n2c(SCC(=O)Nc3cccc(C)c3)nnc12	i
CN1CCc2cc(NC(=O)Nc3cccnc3)ccc21	i
CCCCN1C(=O)c2cc(C(=O)NCCc3c[nH]c4ccccc34)nn2CC1(C)C(=O)NC1CCCC1 (centres undefined)	i
COc1cc2c(Oc3ccc(-c4cnc(Nc5ccc(F)cc5)n(C)c4=O)cc3F)ccnc2cc1OCCCN1CCOCC1	i
O=C(N[C@@H]1CN(C(=O)Nc2ccccc2)CCC[C@H]1O)c1ccc(O)cc1	i
CN(C)c1ccc(CNC(=O)c2cc3n(n2)CC(C)(C(=O)NCc2ccc(F)cc2)N(C)C3=O)cc1 (centres undefined)	i
O=C(CCn1ccn2nc3c(c2c1=O)CCCC3)Nc1ccc(F)cc1F	i
CC(C)NC(=O)Cn1nc2n(C(C)C)c(=O)c3ccc(C(=O)NC4CCCC4)cc3n2c1=O	i
